Menin-MLL FL inh = qHTS Assay for Inhibitors Targeting the Menin-MLL Interaction in MLL Related Leukemias: Competition With Fluorescein Labeled MLL-derived Peptide. FP activity change, % at 61.4 µM. Fluorescence polarization, fluorescein-MLL peptide displacement from menin. 290,000 tested, under 10 active; active = well fitted curve in the direction sought with a large enough effect in the polarisation, not every such curve was filed as active; inconclusive = small, poorly fitted or top-dose-only effect, or effect the other way, or a change in a side signal; inactive = no such curve, though single readings can be large or run the other way; the % refers to the polarisation; note: % of control where 0% means no effect
Menin-MLL TR inh = qHTS Assay for Inhibitors Targeting the Menin-MLL Interaction in MLL Related Leukemias: Competition With Texas Red Labeled MLL-derived Mutant Peptide | O00255 | AID 1768, 2009 | Potency, µM (highest dose often 61.6 µM), inactives show at the top dose FP activity change, negative = inhibition, actives largely listed as inhibitors | actives 0.23% (n = 270,000) | Menin + Texas Red MLL mutant peptide, fluorescence polarization; active = well fitted inhibition curve with a large enough effect in the polarisation, with a control signal flat, not every such curve was filed as active; inconclusive = small, poorly fitted or top-dose-only effect, or effect the other way, or a change in a side signal; inactive = no such curve, though single readings can be large or run the other way; the % refers to the polarisation; note: potency is the fitted concentration of half-maximal effect; % of control where 0% means no effect
Target sequence (O00255 whole entry, looked up): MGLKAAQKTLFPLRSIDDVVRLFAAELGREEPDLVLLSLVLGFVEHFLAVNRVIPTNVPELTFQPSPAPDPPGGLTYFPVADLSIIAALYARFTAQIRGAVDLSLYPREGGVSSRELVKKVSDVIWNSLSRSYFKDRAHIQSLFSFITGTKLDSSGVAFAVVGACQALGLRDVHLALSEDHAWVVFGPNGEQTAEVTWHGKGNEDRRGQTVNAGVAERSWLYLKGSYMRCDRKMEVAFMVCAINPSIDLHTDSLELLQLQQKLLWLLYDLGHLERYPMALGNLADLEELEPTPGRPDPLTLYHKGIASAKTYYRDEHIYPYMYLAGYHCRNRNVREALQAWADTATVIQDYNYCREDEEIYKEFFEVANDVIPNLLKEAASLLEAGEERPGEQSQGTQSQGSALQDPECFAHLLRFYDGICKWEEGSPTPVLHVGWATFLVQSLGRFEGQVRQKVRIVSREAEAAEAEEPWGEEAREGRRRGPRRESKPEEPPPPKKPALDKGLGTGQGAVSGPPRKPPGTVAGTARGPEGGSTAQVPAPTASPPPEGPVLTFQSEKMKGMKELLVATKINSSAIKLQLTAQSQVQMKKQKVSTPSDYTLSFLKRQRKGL
MLL CXXC-DNA inh = qHTS Fluorescence Polarization Assay for Inhibitors of MLL CXXC domain - DNA interaction; AID 2662, 2010; actives 0.037% (n = 290,000); MLL-CXXC / FITC-HOXA9 DNA fluorescence polarization; Potency, µM (top dose mostly 115 µM), for inactives: at the top dose activity change, negative = inhibition, most hits filed as inhibitors; active = well fitted inhibition curve with a large enough effect in the polarisation, with a control signal flat, not every such curve was filed as active; inconclusive = small, poorly fitted or top-dose-only effect, or effect the other way, or a change in a side signal; inactive = no such curve, though single readings can be large or run the other way; the % refers to the polarisation; note: potency is the fitted concentration of half-maximal effect
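Fluorescence polarization: 7 uM MLL-CXXC (stock) preincubated 5 min with compounds, then 50 nM fluorescein-HOX-A9 DNA (stock) added; 30 min ambient. Buffer 50 mM Tris-HCl pH 7.5, 50 mM NaCl, 1 mM DTT, 0.05% BSA.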
KCNH2 3.1 block = qHTS for Inhibitors of KCHN2 3.1: Mutant qHTS | Potassium voltage-gated channel subfamily H member 2, brain isoform KCNH2 3.1 (human) | U2OS KCNH2 3.1, thallium flux FluxOr; stronger effect = lower value | activity change, % (tested at about 1.8 µM) | actives 0.95% (n = 340,000);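 active = maximum activity change below -70%; inconclusive = maximum activity change from -70% to -50%; inactive = maximum activity change above -50%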;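 note: thallium influx rate constant from kinetic fluorescence after stimulation buffer; % is set by controls: 0 for no effect and ±100 for the full control effect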
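U2OS cells transduced with KCNH2 3.1 mutant virus (1.77 x 10^8 /mL, 4 h), plated overnight at 37 C, loaded 45 min with FluxOr dye plus Red40 quencher. Thallium flux rate constant from kinetic reads after stimulation buffer, normalised to controls.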
KCNH2 WT inh = qHTS for Inhibitors of KCHN2 3.1: Wildtype qHTS. Voltage-gated inwardly rectifying potassium channel KCNH2 (Homo sapiens), Q12809. U2OS, BacMam KCNH2, thallium flux FluxOr; stronger effect = lower value. activity change, % at 1.84 µM. actives 0.37% (n = 340,000). AID 720551, 2013;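 active = maximum activity change below -70%; inconclusive = maximum activity change between -70% and -50%; inactive = maximum activity change above -50%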; note: % is set by controls: 0 for no effect and ±100 for the full control effect
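U2OS cells were transduced with wild-type KCNH2 virus (2.03 x 10^8 / mL) for 4 h at room temperature, then cultured overnight at 37 C. Thallium flux was read with FluxOr dye. Rate constants were normalized to DMSO controls.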
Active calls of the source: *; ? = inconclusive; / = no result shown. Only some compounds are listed: those with a hit (about 1.1% of all), similar ones and a draw of the others.

SMILES	Menin-MLL FL inh	Menin-MLL TR inh	MLL CXXC-DNA inh	KCNH2 3.1 block	KCNH2 WT inh
Cc1ccc(CNS(=O)(=O)c2ccc(-c3cnc(C4CC4)o3)cc2)cc1	/	/	6.1%	-88.7*	-13.9
CCCCCCCCCCCC	-5.1	1.9%	/	/	/
C=CCn1c(SCCOc2ccc(OC)cc2)nnc1C(C)NC(=O)Cc1ccc(OC)cc1 (stereo not drawn)	-2.0	-2.9%	2.4%	-100.7*	6.2
Cc1cc(Cn2nc(C(=O)NCc3cccc(C(F)(F)F)c3)cc2-c2ccccc2)on1	/	/	/	-82.9*	-29.2
O=C1NN(c2ccccc2)C(=O)C2C3C=CC(C4CC34)C12 (stereo not drawn)	1.9	-9.1%	0.1%	14.0	-147.0*
COc1ccccc1C(=O)Nc1c(C(=O)N(CCN(C)C)Cc2ccco2)oc2ccccc12	/	/	-16.6%	-14.8	-36.8
CCN(CC)S(=O)(=O)c1ccc2c(c1)nc(CCC(=O)OCC(=O)Nc1cc(Cl)cc(Cl)c1)n2C	-0.5	0.8%	7.5%	-83.3*	-3.5
COc1ccc(S(=O)(=O)N2CCN(CC(=O)Nc3ccccc3Cl)CC2)cc1	/	/	6.4%	-88.1*	4.0
Cc1cc(C)c2c(n1)sc1c(-c3ccccc3)c(C#N)c(N)nc12	3.1	-1.5%	10.1%	-183.8*	-243.6*
COc1ccc(NC(=O)c2ccc(-c3ccccc3)cc2)cc1S(=O)(=O)N1CCOCC1	-0.5	2.0%	1.4%	-71.4*	0.9
COc1ccc(/C=C2/NC(=O)CNC2=O)cc1	2.0	-26.6%	0.3%	-0.4	-4.6
CCN(CC)C(=O)c1cn(C)c(=O)c2cc(OC)c(OC)cc12	-0.1	-4.6%	1.2%	-197.6*	4.4
CCOc1ncccc1C(=O)NCc1ccc(OC)cc1	7.9	-18.3%	22.1%	-2.4	0.2
CCOCCCNC(=O)c1cc2c(s1)-c1ccccc1SC2	6.0	14.1%	-4.8%	3.2	-0.4
COC(=O)c1ccn(CC(=O)NC2CCCCC2)n1	/	/	?	-3.7	-5.2
Cc1ccc(-c2nc(NC(=O)c3nn(C)cc3[N+](=O)[O-])sc2C)cc1C	3.2	16.9%	13.2%	-82.5*	3.7
CCN1CCc2nc3ccccc3c(C(=O)Nc3ccc(NC(C)=O)cc3)c2C1	3.7	/	-6.2%	-7.4	-5.6
CCN(CC)CCCN(C(=O)c1ccco1)c1nc(-c2ccc(C)cc2)cs1	-0.2	?	15.7%	-94.5*	-47.3
O=C(Cn1c(=O)oc2ccccc21)N1CCOCC1	-6.1	0.9%	2.5%	1.6	/
O=C(/C=C/c1ccc(Br)cc1)N1CCN(Cc2ccccc2)CC1	/	/	/	-15.2	14.2
NC(=O)c1ccc(NC(=O)CSc2nnc(C3CCCCC3)n2N)cc1	1.5	-15.2%	21.5%	-138.2*	6.6
Cc1cccc(C)c1NC(=O)COC(=O)c1cc[n+]([O-])cc1	/	/	/	-2.1	-7.9
Cc1ccc(S(=O)(=O)Nc2ccc3c(c2)nc(CCN2CCN(c4ccccn4)CC2)n3C)cc1	23.9	0.4%	13.2%	-96.2*	-41.0
O=CN1CCN(C(=O)Cc2ccc(Cl)cc2)CC1	/	/	/	1.7	-2.7
C=CCN(C(=O)CSc1nc2ccsc2c(=O)n1Cc1ccccn1)c1ccccc1	0.3	?	14.4%	-90.8*	-9.1
SMILES	Menin-MLL FL inh	Menin-MLL TR inh	MLL CXXC-DNA inh	KCNH2 3.1 block	KCNH2 WT inh
C#CCOCCOCCOCCNc1nc(N2CCN(C(=O)Cn3cc(CC(C)O)nn3)CC2)nc(N2CCN(C(=O)[C@H](C)n3cc(CCCN=C(N)N)nn3)CC2)n1 (stereo partly drawn)	-0.6	-2.2%	7.4%	-146.8*	0.4
O=[N+]([O-])c1ccc(COc2ccc(Br)cc2CN2CCOCC2)cc1	2.1	-2.6%	28.6%	-90.1*	12.2
COC(=O)C(=Cc1cc(Br)c(OC)c(Br)c1)C(=O)OC	-0.9	1.7%	/	/	/
COC(=O)c1sccc1NC(=O)c1ccc(OC)cc1OC	-2.0	-11.4%	-8.1%	-176.1*	-246.1*
CCN1C(C)=C(C)S/C1=C1\SC(=S)N(NC(C)=O)C1=O	3.2	2.0%	15.4%	6.4	-1.7
O=C1CN(C(=O)COC(=O)CCC(=O)c2ccc(F)cc2)c2ccccc2N1	/	/	/	6.8	2.5
COc1cc(Br)cc(C(=O)N2CCc3ccccc32)c1OC	/	/	/	-3.1	-1.2
CCOC(=O)CNC(=O)CSc1nc(Cc2ccccc2)nc2ccccc12	0.1	-3.2%	-4.5%	-2.1	-3.4
Cc1cc(C)c(S(=O)(=O)c2ccc(Cl)cc2)c(Cl)n1	1.6	3.5%	5.9%	0.1	-2.2
COc1cc(C(=O)O[C@H]2C/C(C)=C/CC[C@@]3(C)O[C@@H]3[C@H](O)[C@@H]2C(C)C)cc(OC)c1OC	-8.1	?	2.0%	-12.7	-8.4
c1ccc(CN2CCC(Nc3nc(-c4cccs4)nc4ccccc34)CC2)cc1	-2.8	36.2%	29.9%	-72.6*	/
Cc1occc1C(=O)N(C)CC1CCCN(CCc2ccccc2F)C1 (stereo not drawn)	/	/	?	-7.5	17.6
CCCNC(=O)C(Cc1ccccc1F)NC(=O)c1ccc(C#N)cc1 (stereo not drawn)	/	/	/	-99.1*	6.9
COc1ccccc1NC(=O)Cn1nnc(-c2ccccc2NS(=O)(=O)c2ccccc2)n1	0.0	?	10.8%	5.0	-3.4
CCOC(=O)c1c(C)[nH]c(C(=O)COC(=O)c2ccc([N+](=O)[O-])o2)c1C	/	/	/	0.0	-8.4
Cc1ccc(C(=O)C(c2ccccc2)N2Cc3ccccc3C2=N)cc1 (stereo not drawn)	2.2	-0.2%	2.8%	-72.9*	-4.6
